# Results: the OligoGym collection
# Biological target: AP4E1
# Test: pooled miR-30 sensor sort-seq; sequence = guide strand
# Conditions: shRNA
# Further: reference of the scale not given here.
row,Sequence,sensor-assay potency score (higher = more potent)
1,TACATTAATTCACTTGTCCTTT,-0.311
2,TACAACTGTATTCACAAGGAGA,-0.841
3,TTTTCTTCGTACAATCTCCTTA,0.18
4,TTCATTATTACAGACTTCCATA,-0.778
5,TAAAGAAGCATCTACCACCAAG,-0.753
6,AAGAACTTGAGATTGATCCTTT,0.655
7,TTTCAGACTACTCAGTTCCTGC,-0.633
8,TAATTTTTCTTCTTCGTGCTTG,0.244
9,TAACTTGAAGAAATCTCTGTGG,0.558
10,TTCATTGTCTGAATAAACCATG,-0.705
11,TTTCTTTATACCTTCCAGCTTC,-0.271
12,TATTTGTCTCTTTCAGTCCTGT,-0.0122

# Biological target: AP4S1
# Test: as above
# Conditions: shRNA
row,Sequence,sensor-assay potency score (higher = more potent)
1,TAAATAGCCATCTCGTTCTCAG,-0.314
2,TTGAATGATGAACTGTCTGGAG,0.198
3,TATATCAGCTTAAAATCCTTAT,-0.456
4,TTATATTCAATGAAAGAGCATT,-1.02
5,TTCATAAATAGCCATCTCGTTC,-1.14
6,TTAGAAAGTCGAGTCTGCCCTT,0.201
7,TTGTTCATTGGATCGAGAGAGA,-1.06
8,TAAATCAAGAAAACATTCCGGA,0.763
9,TTTGAATGATGAACTGTCTGGA,0.922
10,ATTAACTCCAACCACAATGAAG,-1.9
11,TAGAAAGTCGAGTCTGCCCTTG,-0.4
12,TGAATGATGAACTGTCTGGAGA,-0.912
